Results filed as inconclusive are left out. Calls of active or inactive are those of the source. How the source made its calls: active means hit-call score of the fitted dose curve at least 0.9, where 1 is the maximum; inconclusive means response in the unintended direction; inactive means score below 0.9.

The assay in a line: ACEA_ER_AUC_viability: ACEA Biosciences xCELLigence Real-Time Cell Analysis on Estrogen Receptor Agonism for Viability (AID 2283782). A digest of the protocol:
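Read-out: real-time electrical impedance (RT-CES) area under curve, loss of signal taken as reduced viability, normalized to DMSO baseline. T-47D cells, charcoal-stripped serum medium, compounds up to 100 uM final, continuous exposure, 80 h.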
For `ClC(c1ccccc1)(c1ccccc1)c1ccccc1`, the concentration at half-maximal activity (AC50) (as a rule, the concentration giving half of the maximal activity seen) is 82.6 µM (active).
Regarding `CCOC(=O)CCc1ccccc1`, the outcome was inactive.
In the case of `CCCCOCC`, the molecule was classed as inactive.
Consider `Clc1ccc(C(c2ccccc2Cl)C(Cl)Cl)cc1` (configuration not stated), for which the AC50 was 29.2 µM (active).
In the case of `CCOC(=O)C(C#N)=C(c1ccccc1)c1ccccc1`, the molecule was called inactive.
For the molecule `C=CCCC(=O)/C=C/C1C(C)=CCCC1(C)C` (configuration not stated), the AC50 is 68.8 µM (active).
With `CCC(=O)OCCOc1ccccc1`, the result was inactive.
As to `[O-]n1ccccc1=S.[O-]n1ccccc1=S.[Zn+2]`, the AC50 is 2.84 µM (active).
Turning to `CN(C)C(=S)SC(=S)N(C)C`, the AC50 was 90.3 µM (active).
Turning to `Nc1ccc(Cl)c([N+](=O)[O-])c1`, the molecule was called inactive.
`O=CCc1ccccc1`: the AC50 is 78.6 µM (active).
`CS(C)=O`: the result was inactive.
Same read-out and setting: under `CCCCCCCC/C=C\CCCCCCCC(=O)OCC` stands “inactive”; under `CCN(CC)C(=O)N(CC)CC`, “inactive”; under `CCOc1ccc(NC(=O)CC(C)=O)cc1`, “inactive”.
Same read-out and setting: under `O=C1OC2(c3ccccc31)c1ccc(O)c(Br)c1Oc1c2ccc(O)c1Br` stands “inactive”.
In the case of `CSCCC=O`, the AC50 was 85.8 µM (active).
For the molecule `CCCC(=O)OCCc1ccccc1`, the concentration at half-maximal activity (AC50) is 25.7 µM (active).
`CCOCCOCCOCC`: the molecule was called inactive.
On the same count and under the same terms, under `C=Cc1ccc(C)cc1` stands “inactive”.
On the same count and under the same terms, under `COc1ccc(CCC(C)=O)cc1` stands “inactive”.
As to `CCCCCCC(O)CCCCCCCCCCC(=O)O` (configuration not stated), the result was inactive.
As to `C=C[Si]1(C)O[Si](C)(C=C)O[Si](C)(C=C)O[Si](C)(C=C)O1` (configuration not stated), the AC50 was 88 µM (active).
On the same count and under the same terms, the result for `O=C(O)CCCCCCCCCCCC(=O)O` reads 50 µM (active); that for `CCCCCCCCCCCCCCN(CCO)CCO`, 7.2 µM (active).
With `CCCCCCOC(=O)CCC`, the outcome was inactive.
Regarding `Oc1ccc2cc(SSc3ccc4cc(O)ccc4c3)ccc2c1`, the AC50 is 87.1 µM (active).
Consider `O=C1NC2NC(=O)NC2N1` (configuration not stated), for which the result was inactive.
Still for that read-out and setting: the result for `CC(=O)NCCO` reads “inactive”; that for `NC(=S)NNC(N)=S`, “inactive”.
Same read-out and setting: the result for `c1ccc(CCc2ccccc2)cc1` reads “inactive”.
In the case of `COC(CC(C)CCCC(C)(C)O)OC` (configuration not stated), the molecule was called inactive.
On to `CC(C)c1ccccc1O`, for which the outcome was inactive.
On to `CN1CCOCC1`, for which the molecule was classed as inactive.
Take `NC1CCCCC1N` (configuration not stated): the AC50 was 77.1 µM (active).
As to `CC(=O)CC(=O)Nc1ccc(C)cc1C`, the call was inactive.
Take `COC(C)(C)CCCC(C)CC=O` (configuration not stated): the concentration at half-maximal activity (AC50) was 50 µM (active).

For the origin of these results see PubChem BioAssay (EPA / NIEHS).
